# In PubChem BioAssay AID2685 (National Center for Advancing Translational Sciences (NCATS), 2010):
# The campaign covered roughly 320,000 compounds. About 2,100 (0.66%) were called active. Roughly 53% stayed inconclusive and do not appear here. Calls follow the shape of the dose curve; as a rule, active = well fitted inhibition curve with a large enough effect in the signal ratio, with a control signal flat (not every such curve was filed as active); inconclusive = small, poorly fitted or top-dose-only effect, or effect the other way, or a change in a side signal; inactive = flat fitted curve, though single readings scatter; the % refers to the signal ratio. Only a selection was taken, and actives are over-represented in it overall.
# Experiment: qHTS Assay for Lipid Storage Modulators in Drosophila S3 Cells;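 as to cell number change: cells counted by Cell Tracker Red CMTPX staining in the red channel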; as to lipid storage change, negative = inhibition: % is scaled to controls: 0 for no effect and ±100 for the full control effect
# Conditions: BODIPY lipid droplet fluorescence, 18-24 h, cells fed with added oleic acid; cell number change: measured here: cell count max response; series mostly up to 46.1 µM; lipid storage change, negative = inhibition: at the top concentration
# In short: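 Drosophila S3 cells loaded with oleic acid (400 uM, as added) and compounds at several concentrations; lipid droplets imaged by 488-nm laser-scanning cytometry, 500–530 nm intensity and object ratio to cell channel. Percent activity normalized to 20 uM Triacsin C.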
# Potency is read from the fitted curve at half-maximal effect.
SMILES,"lipid storage change, negative = inhibition",cell number change [%],outcome,Potency
CN(C)S(=O)(=O)c1cccc(-c2nnc(SCC(=O)NCCCCCC(=O)O)n2-c2ccc(F)cc2)c1,8.47% (inactive),5.6,–,–
O=C(NN1CCOCC1)c1cc(-c2ccc(Br)s2)nc2ccccc12,–,18.5,inactive,–
CC(C)(C)C(=O)C1=C(O)C(=O)N(Cc2ccccc2)C1c1ccccc1F (stereo not drawn),19.2% (inactive),0.73,–,–
CCc1nccn1S(=O)(=O)c1cc(OC)ccc1OC,12.7% (inactive),–,–,–
CCOc1ccc(/C=N/NC(=O)c2cc3ccccc3cc2OC)cc1,–,–,inactive,–
Cc1ccc(C)c(OCC(=O)Nc2ccncc2)c1,2.81% (inactive),4.4,–,–
CC1CCN(C(=O)c2ccc3c(Cl)c4c(nc3c2)CCCC4)CC1,-0.435% (inactive),2.72,–,–
COc1ccc(CNC(=O)C2CCCN(c3ncnc4c3nc3n4CCCCC3)C2)cc1 (stereo not drawn),2.83% (inactive),3.46,–,–
Cc1ccc(-c2ccc(/C=N/n3cnnc3)o2)cc1,5.91% (inactive),8.97,–,–
Cc1ccc(-c2cc(C(F)(F)F)n3ncc(C(=O)NCc4ccco4)c3n2)cc1,-6.97% (inactive),-26.7,–,–
O=C(CSc1nnc2c(n1)[nH]c1ccc(F)cc12)NC1CC1,–,-6.52,–,20.6 µM (active)
CC(C)c1ccc(C(O)P(=O)(OCc2ccccc2)c2ccc(N(C)C)cc2)cc1 (stereo not drawn),-15.1% (inactive),1.68,–,–
Cc1cccc(OCC(=O)NCc2cc(C)nc3ccccc23)c1,5.62% (inactive),-5.05,–,–
O=C(CNC(=O)c1ccncc1)N/N=C/c1cc(Br)ccc1O,-6.45% (inactive),-8.8,–,–
COc1ccc(Nc2nnc(-c3ccc(O)cc3)c3ccccc23)cc1,–,–,inactive,–
O=C(Nc1nc2c(F)cc(F)cc2s1)c1ccc2c(c1)OCCO2,12.2% (inactive),6.09,–,–
CCOC(=O)C1CCN(C(=O)CC(NS(=O)(=O)c2ccc(OC)cc2)C(C)C)CC1 (stereo not drawn),8% (inactive),5.69,–,–
COC(=O)c1ccccc1NC(=O)CNc1ccc(F)c(S(=O)(=O)N2CCOCC2)c1,–,0.245,–,3.26 µM (active)
O=C(Nc1nncs1)c1cccc(S(=O)(=O)N2CCOCC2)c1,–,-2.32,–,23.1 µM (active)
Cc1ccc(C)c2[nH]c(=O)c(CCNC(=O)c3ccc(S(=O)(=O)N4CCCC4)cc3)cc12,–,-19,–,13 µM (active)
CCOc1ccc(NC(=O)CCC(=O)n2nc(C)cc2C)cc1,-4.91% (inactive),1.15,–,–
O=C(OCC(=O)N1CCCC1=O)c1nc(Cl)c(Cl)c(Cl)c1Cl,–,-29,–,7.08 µM (active)
COc1ccc(Oc2cccc(Cl)c2CNC(=O)CCCC(=O)O)cc1,19% (inactive),-4.23,–,–
Cc1ccc(S(=O)(=O)Nc2ccc(-n3cnnn3)cc2)c(C)c1,–,-8.9,–,0.58 µM (active)

SMILES,"lipid storage change, negative = inhibition",cell number change [%],outcome,Potency
CC(C)(C)N(Cc1ccccc1)C(=O)COC(=O)c1ccc(Br)o1,15.1% (inactive),-7.45,–,–
COc1ccc2nc(NC(=S)NC(=O)c3ccco3)sc2c1,0.215% (inactive),10,–,–
CC1CCN(C(=O)C2CCCN(c3ncnc4c3nc3n4CCCCC3)C2)CC1 (stereo not drawn),20.4% (inactive),-11.2,–,–
Cc1ccn(CC(=O)N2CCCC(N3CCN(Cc4ccc5c(c4)OCO5)CC3)C2)n1 (stereo not drawn),7.81% (inactive),8.09,–,–
Cc1c(C(=O)OCC(=O)NCc2ccco2)oc2ccccc12,6.66% (inactive),-15.4,–,–
COc1ccc(C(=O)C[n+]2cccc(C)c2)cc1,4.32% (inactive),11.3,–,–
Cc1ccc(C(=O)C2=C(O)C(=O)N(Cc3cccnc3)C2c2ccc(Br)cc2)o1 (stereo not drawn),22% (inactive),4.99,–,–
COc1cc(C(=O)NCCOc2cc(C)cc(C)c2)cc(OC)c1OC,0.714% (inactive),3,–,–
O=C1c2cc(Cl)ccc2OC2(CCNCC2)C12CC(c1ccccc1)=NO2 (stereo not drawn),–,8.66,inactive,–
Cc1ccc2c(COC(=O)c3ccccc3Cl)cc(=O)oc2c1,–,0.403,–,1.64 µM (active)
O=C(NCc1cccnc1)c1ccc(Cl)c(S(=O)(=O)N2CCOCC2)c1,–,-4.25,inactive,–
Cc1cc(-n2cnnn2)cc(C)c1S(=O)(=O)NCCOc1ccccc1,–,-19.8,inactive,–
NCc1cc2c3c(c1)CCCN3CCC2,0.546% (inactive),–,–,–
COc1ccc(NC(=O)c2cc(Cl)ccc2Cl)c([N+](=O)[O-])c1,18.3% (inactive),-6.66,–,–
COCC(=O)N1CCN(c2cccc(Cl)c2)CC1,–,-20.3,inactive,–
O=C(c1cccc(Cl)c1)N1CCC(N2CCC(C(=O)N3CCOCC3)CC2)CC1,-10.6% (inactive),-7.23,–,–
O=C(CN1C(=O)COc2ccccc21)N1CCCc2ccccc21,-23.7% (inactive),11.3,–,–
CCOc1ccccc1OCCCNCc1ccccc1,26.7% (inactive),2.07,–,–
COC(C(=O)Nc1ccnn1C1CCN(Cc2ccccn2)CC1)c1ccccc1 (stereo not drawn),-3.44% (inactive),-9.38,–,–
CC(=O)Nc1ncc(Cc2cccc(Cl)c2Cl)s1,–,–,inactive,–
Clc1nnc(N2CCCCC2)c2ccccc12,–,–,inactive,–
CC(NC(=O)c1ccco1)c1nc(-c2ccccc2)no1 (stereo not drawn),–,24.3,–,25.9 µM (active)
CCOC(=O)c1sc2nc3n(c(=O)c2c1C)CCC3,18.2% (inactive),7.44,–,–
